Screening data: PubChem BioAssay, several laboratories
This is a sample that favours compounds with a hit; in the whole collection about 0.5% have one here.
AddAB inh: growth inhibition of E. coli expressing H. pylori AddAB, primary screen, AddAB inhibitor project, absorbance; hit rate 0.29% among 330,000; AID 435030, 2010; inhibition, % at 11.9 µM; in the data active = inhibition above about 12%
phage Ecoli inh: growth loss of phage-infected E. coli, primary screen, RecBCD inhibitor project, absorbance, with phage, HTS. inhibition, % at 11.9 µM. hit rate 0.26% among 360,000; in the data active = inhibition above about 11%
E coli growth-1: E. coli growth inhibition, primary screen, OD600; OD600 absorbance (test concentration not listed); Escherichia coli growth, 23 h; hits give low values; hit rate 0.21% among 330,000;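 active = OD600 absorbance below the run mean of sample wells minus 3.6 SD, in any replicate, cut at about 0.56 in these data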
Tat export inh: E. coli Tat export inhibitors, primary screen, MC4100, TorA-mCherry reporter, fluorescence, single point; AID 488895, 2010; inhibition, % at 10 µM; hit rate 0.036% among 340,000;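 active = mean replicate inhibition at least 50% and at least half of replicates individually reaching 50%; inconclusive = only one of the two criteria met; inactive = neither criterion met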;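 note: exported cargo escapes ClpAP degradation while cytoplasmic cargo is degraded and loses fluorescence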
E coli growth-2: E. coli V3065 growth inhibition, primary screen, counter-screen for AddAB inhibitor project, absorbance, OD600. 18 h. hit rate 0.27% among 330,000. inhibition, % at 11.9 µM;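 active = inhibition above the campaign's mean inhibition across all tested compounds plus 3 SD, cut at about 9.9% in these data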;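 note: uninfected addAB+ strain grown without phage in ampicillin broth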
RecBCD conf: growth loss of phage-infected RecBCD+ E. coli, confirmation, RecBCD inhibitor project, absorbance, E. coli V66, T4 gene 2 phage; shares compounds with phage Ecoli inh; E. coli V66 + T4 2- phage, growth OD; inhibition, % at 11.9 µM; hit rate 45% among 890; AID 651982, 2013;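 active = mean inhibition over triplicates exceeding the hit threshold derived in the original primary screen, cut at about 11% in these data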
Ecoli viability: E. coli viability inhibition, counter-screen for RecBCD inhibitor project, absorbance, high throughput; shares compounds with phage Ecoli inh; absorbance (OD) growth; inhibition, % at 11.9 µM; hit rate 29% among 890; in the data active = inhibition above about 20%;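 note: E. coli strain V66 grown with compound alone and no phage infection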
AddAB phage OD: growth loss of phage-infected AddAB-carrying E. coli, confirmation, counter-screen for RecBCD inhibitor project, absorbance, E. coli V3065, T4 phage; shares compounds with phage Ecoli inh; E. coli expressing H. pylori AddAB + T4 phage, OD growth; gene 2 mutant T4, recBCD-deleted host; inhibition, % at 11.9 µM; hit rate 45% among 890; AID 651984, 2013;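 active = mean inhibition above the solvent-only control wells' mean plus 3 SD, cut at about 22% in these data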;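 note: higher means less bacterial growth from phage killing when AddAB is blocked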
Hits are given with their value; i = inactive; ? = inconclusive; nt = no result shown.

SMILES | AddAB inh | phage Ecoli inh | E coli growth-1 | Tat export inh | E coli growth-2 | RecBCD conf | Ecoli viability | AddAB phage OD
COc1cccc(-c2cnc(C(O)c3cc(C)cc(C)c3)[nH]2)c1 (stereo not drawn) | nt | 13 | nt | nt | nt | i | i | i
COc1cccc(NC(=O)Nc2nc(SC(C)(C)C)ns2)c1 | i | 12.6 | i | i | i | i | i | i
Cc1cc(NC(c2cccnc2)c2ccc3cccnc3c2O)no1 (stereo not drawn) | i | 13 | i | i | i | i | i | i
COC1C=COC2(C)Oc3c(C)c(O)c4c(O)c(c(CN5CCN(C)CC5)c(O)c4c3C2=O)NC(=O)C(C)=CC=CC(C)C(O)C(C)C(O)C(C)C(OC(C)=O)C1C (stereo not drawn) | nt | i | nt | i | nt | nt | nt | nt
COc1ccc(N(CC(=O)Nc2cccc(C)c2C)S(=O)(=O)c2c(C)[nH]c(=O)[nH]c2=O)cc1 | i | 100.2 | i | i | i | i | i | i
CCOC(=O)c1csc(N)n1 | i | i | i | i | i | nt | nt | nt
OC(CNCC1CCCO1)Cn1c2ccccc2c2ccccc21 (stereo not drawn) | i | i | i | i | i | nt | nt | nt
O=C(CSc1nc2ccc(Cl)cc2[nH]1)Nc1ccc2c(c1)CCC2 | i | i | nt | i | i | nt | nt | nt
Cc1ccnc2c1ccc1ccccc12 | i | i | i | i | i | nt | nt | nt
CNc1ncnc(Sc2nc(N)nc3nc[nH]c23)c1[N+](=O)[O-] | nt | 62 | nt | i | nt | 55 | 65 | 79
CCCCc1ccc(NC(=O)CSc2nc3ncccc3[nH]2)cc1 | i | i | i | i | i | nt | nt | nt
O=C(c1ccc(-c2ccccc2)c(F)c1)C1CCCN(CCCn2cccn2)C1 (stereo not drawn) | i | 99 | i | i | i | i | i | i
CC1CN(C(C)CO)C(=O)c2cc(NS(=O)(=O)c3ccc(F)cc3)ccc2OC1CN(C)C(=O)NC1CCCCC1 (stereo not drawn) | nt | nt | i | nt | nt | nt | nt | nt
CC(C)(C)/C(O)=C(/C#N)c1nc2ccccc2[nH]1 | i | i | nt | i | i | nt | nt | nt
CCOC(=O)c1[nH]c2cc(OC)c(OC)cc2c1NC(=O)c1nonc1C | i | 14 | i | i | i | i | i | i
CC(=NNc1nc2ccccc2s1)c1ccncn1 | nt | 26.5 | nt | i | nt | 16.8 | i | 25.3
CCc1cccc2c1Sc1ccccc1CC2N1CCNCC1 (stereo not drawn) | i | i | i | i | i | nt | nt | nt
Nc1[nH]c(=O)ncc1-c1ccc([N+](=O)[O-])cc1 | nt | i | nt | nt | nt | nt | nt | nt
CC(=NNC(=S)Nc1cccc(C)c1)c1ccccn1 | nt | 13.8 | nt | i | nt | 16.4 | i | i
CC1CCN(c2ccc3c(c2)S(=O)(=O)c2cccc(C(=O)NCC4CCCO4)c2C3=O)CC1 (stereo not drawn) | nt | nt | i | nt | nt | nt | nt | nt
CS(=O)(=O)c1ccc(C(=O)NC(Cc2ccccc2)c2ccccc2)cc1 (stereo not drawn) | i | i | i | i | i | nt | nt | nt
CC(C)C[C@H]1CNC(=S)N1C[C@H]1CCCN1C[C@H](Cc1ccccc1)N1C[C@H](Cc2ccc(O)cc2)N(CC2CCCCC2)C1=S | nt | 11.7 | nt | nt | nt | i | i | i
Cc1ccccc1Cn1c(CN2CCN(C(=O)c3ccco3)CC2)nc2c1c(=O)n(C)c(=O)n2C | i | 97.0 | i | i | i | i | i | i
Brc1cc(Br)c2nc(-c3cccs3)ccc2c1 | i | i | i | i | i | nt | nt | nt
CCN1C(=O)C2C(c3ccc(-c4ccccc4)cc3)N[C@@](C)(C(=O)OC)C2C1=O (stereo partly drawn) | nt | nt | i | nt | nt | nt | nt | nt
SMILES | AddAB inh | phage Ecoli inh | E coli growth-1 | Tat export inh | E coli growth-2 | RecBCD conf | Ecoli viability | AddAB phage OD
CC(=O)Nc1ccc(Sc2ccc([N+](=O)[O-])o2)cc1 | nt | 21.4 | i | i | nt | 14.9 | i | 72.3
CON=C(C(=O)NC1C(=O)N2C(C(=O)O)=C(CSc3nc(=O)c(=O)[nH]n3C)CSC12)c1csc(N)n1 (stereo not drawn) | nt | 101.5 | nt | i | nt | 102.1 | 103.1 | 102.7
O=C(O)COc1ccccc1C=NNC(=O)CN1CCN(Cc2ccc(Cl)cc2)CC1 | nt | nt | i | nt | nt | nt | nt | nt
COc1ccccc1NC(=S)NN=C(C)c1ccccn1 | nt | 17.1 | nt | i | nt | 13.5 | i | i
Cc1cc(C(=O)N2C(C)CCCC2C)no1 (stereo not drawn) | i | i | i | i | i | nt | nt | nt
CC1CCN(c2ccccc2NC(=O)c2ccc([N+](=O)[O-])o2)CC1 | i | i | i | i | i | nt | nt | nt
O=[N+]([O-])c1ccc(-c2nc(Cl)c3c(n2)CCCC3)o1 | nt | 97.1 | nt | nt | nt | 76.2 | 96.5 | 100.1
CCn1c(C)cc(C(=O)COC(=O)CNC(=O)c2ccco2)c1C | nt | 11 | nt | nt | nt | i | i | i
Nc1nc(Sc2ccc([N+](=O)[O-])c3nonc23)c2[nH]cnc2n1 | nt | 39 | nt | i | nt | 44 | 51 | 68
FC(F)(F)c1cccc(NC(=S)NCC2COc3ccccc3O2)c1 (stereo not drawn) | i | 11.6 | i | i | i | i | i | i
CCCCCCC=Cc1ccc(OC)c(C2C3C=CCC(C)C3C(=O)N2Cc2ccccc2)c1 (stereo not drawn) | nt | nt | i | nt | nt | nt | nt | nt
Cc1cc(OC(F)F)ccc1NC(=O)Nc1ccc([N+](=O)[O-])cc1 | i | 13.0 | i | i | i | i | i | i
Cc1ccc(-c2cnc(C(O)c3cc(F)cc(Cl)c3)[nH]2)cc1 (stereo not drawn) | nt | 11.5 | nt | nt | nt | i | i | i
CC1=NNC(=O)C1CCC(=O)NN=Cc1ccccc1 (stereo not drawn) | nt | nt | i | nt | nt | nt | nt | nt
CCOc1ccc(N(CC(=O)Nc2ccc(F)c(F)c2)S(=O)(=O)c2c(C)noc2C)cc1 | i | i | i | i | i | nt | nt | nt
COC(=O)c1ccc(NC(=O)Nc2ccccc2F)cc1 | i | i | i | i | i | nt | nt | nt
Cc1cc(-c2ccccc2)n(-c2cc(N/N=C/c3ccccc3O)ncn2)n1 | i | 16.3 | nt | i | i | i | i | i
CCCCCCOC(=O)C[N+](C)(C)CCOC1CC2CCC1(C)C2(C)C (stereo not drawn) | i | i | i | i | i | nt | nt | nt
Cn1cc(S(=O)(=O)N2CCc3ccccc32)cc1C(=O)NC1CCCCC1 | i | 98.4 | i | i | i | i | i | i
CCN(CC)S(=O)(=O)c1cc(OC)ccc1N=Nc1ccc(O)c2ncccc12 | nt | 12 | nt | i | nt | i | i | i
CCSc1ncc(C=NNc2ccc(F)cc2)n1C | nt | nt | i | nt | nt | nt | nt | nt
COc1ccc(NC(=O)C(C#N)=Cc2ccc(OCc3ccccc3F)cc2)cc1 | nt | nt | i | nt | nt | nt | nt | nt
CC=CC(=O)OCC(=O)Nc1ccc(C)c(S(=O)(=O)N(C)C)c1 | nt | nt | i | nt | nt | nt | nt | nt
CNC(CC(C)C)C(=O)NC1C(=O)NC(CC(N)=O)C(=O)NC2C(=O)NC3C(=O)NC(C(=O)NC(C(=O)O)c4cc(O)cc(O)c4-c4cc3ccc4O)C(O)c3ccc(c(Cl)c3)Oc3cc2cc(c3OC2OC(CO)C(O)C(O)C2OC2CC(C)(N)C(O)C(C)O2)Oc2ccc(cc2Cl)C1O (stereo not drawn) | i | 11 | nt | i | i | i | i | i
O=C1c2ccccc2NC(c2ccc(-c3cccc(F)c3)o2)N1O (stereo not drawn) | i | 12.3 | i | i | i | i | i | i
CC(=NNC(N)=O)c1c(F)cccc1F | nt | nt | i | nt | nt | nt | nt | nt
